LGR2 inh: blocks bursicon-induced cAMP signaling via Drosophila LGR2 | inhibition, % at 9.99 µM | HEK293 LGR2, CRE-luciferase, bursicon-stimulated, 4 h | 380,000 tested, 0.35% active;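 active = drop in luminescence signal, shown as inhibition above about 50% in the replicate tests, limit read from the data, passing the limit was not always enough; inconclusive = probably only some replicates passing the limit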;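 note: agonist challenge used bursicon conditioned medium at about half maximal strength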
SIRT5 inh: inhibitors of human sirtuin-5 desuccinylase. Purified SirT5, succinyl-peptide AMC, trypsin-coupled fluorescence. 330,000 tested, 1.1% active. inhibition, % at 15 µM. AID 652115; in the data active = inhibition above about 15%; inconclusive = no clear call, values can overlap the other calls
Target sequence (Q9NXA8 whole entry, looked up): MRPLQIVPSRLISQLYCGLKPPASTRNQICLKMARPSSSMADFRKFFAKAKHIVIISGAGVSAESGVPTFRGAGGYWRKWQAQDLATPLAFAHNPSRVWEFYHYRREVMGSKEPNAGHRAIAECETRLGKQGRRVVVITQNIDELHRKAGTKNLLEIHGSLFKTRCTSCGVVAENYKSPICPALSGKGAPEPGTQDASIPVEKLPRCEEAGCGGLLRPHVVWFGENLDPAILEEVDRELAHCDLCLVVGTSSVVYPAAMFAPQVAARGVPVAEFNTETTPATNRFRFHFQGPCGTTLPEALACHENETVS
PAX8 inh HTS: PAX8 transcriptional activity inhibition; RMG-I TPO-luciferase reporter, SteadyGlo, 24 h; inhibition, % at 12.6 µM; 360,000 tested, 1.2% active; AID 652154;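 active = mean replicate inhibition at least 60% with every replicate also reaching 60%; inconclusive = only one of the two criteria is met; inactive = mean below 60% and not all replicates reaching 60%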;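 note: luciferase light reporting Pax8 driven TPO promoter activity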
PGC1a acetyl inh: PGC1a acetylation modulation, inhibitor mode; U2OS PGC1a acetylation, AlphaScreen anti-acetyl-lysine; with virally co-expressed GCN5 acetyltransferase; AID 651687; 350,000 tested, 0.17% active; inhibition, % at 15.6 µM;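 active = every replicate shows inhibition of at least 40%; inconclusive = mean inhibition at least 40% but some replicate below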
EWS-Fli inh: blocks EWS/Fli oncoprotein-driven transcription. A673 NR0B1-luciferase reporter, viability-normalised. inhibition, % at 12.6 µM. 350,000 tested, 0.67% active. AID 651661;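 active = mean inhibition of at least 50% after viability correction, with every replicate also passing that limit; inconclusive = mean reaches 50% but only one of two replicates passes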;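 note: firefly luciferase signal divided by Alamar Blue viability fluorescence both relative to DMSO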
rRNA inh HTS: inhibitors of bacterial rRNA selective over humanized ribosomes; E. coli WT GFP vs humanized-ribosome RFP mutants, fluorescence, 24 h; stronger effect = lower value; DMSO median 0, no signal -100; GFP signal change (wild-type ribosome), % (concentration not given with the values); 350,000 tested, 1.6% active;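 active = significant combined selectivity score with lowered wild-type GFP, culture density cut under 30%, mutant RFP and density less affected; inactive = any of these conditions unmet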
Each line names hits and unclear results; the compound was inactive in the other large screens; ! = not active in a repeat. In the library only some 3.4% were active in any assay of this set; here they are far more common.

C[C@H](NC(=O)C[C@H]1CC[C@@H](NC(=O)C2CC2)[C@@H](CO)O1)c1ccccc1	none
CCOC(=O)C1CCN(c2ncnc3c(C)csc23)CC1	rRNA inh HTS -25 (no result: PGC1a acetyl inh)
COc1ccc(CN2CCN(CCCc3ccccc3)C(CCO)C2)c(OC)c1 (stereo not drawn)	SIRT5 inh 18.5 (no result: PGC1a acetyl inh)
COc1cc(C(=O)NCCCc2nc3ccccc3n2Cc2cc(C)ccc2C)cc(OC)c1OC	SIRT5 inh 19 (no result: LGR2 inh, PGC1a acetyl inh)
CC[n+]1c(/C=C/c2ccc(OC)c(OC)c2)ccc2ccccc21	none (no result: PGC1a acetyl inh)
CCC(=O)N1CCN(c2ccc(Cl)cc2NC(=O)c2ccc([N+](=O)[O-])o2)CC1	none
O=C(Cc1ccccc1)N1C[C@H]2[C@@H](c3ccccc31)[C@H](CO)N2C(=O)c1cccc(F)c1	none
CCC(C)(C)n1nnnc1C(c1cccnc1)N1CCC(Cc2ccccc2)CC1 (stereo not drawn)	rRNA inh HTS -33 (no result: PGC1a acetyl inh)
C[C@@H]1CN([C@H](C)CO)C(=O)CCCn2cc(nn2)CO[C@H]1CN(C)Cc1ccc2c(c1)OCCN2C	none
COc1cc(/C=N/Nc2ccccc2)ccc1O	none
c1ccc(-c2cn3nc(-c4ccccc4)sc3n2)cc1	none (no result: LGR2 inh, SIRT5 inh, PAX8 inh HTS, EWS-Fli inh, rRNA inh HTS)
C[C@@H]1CN([C@@H](C)CO)C(=O)c2c(c3ccccc3n2C)-c2ccccc2CO[C@H]1CN(C)C(=O)Nc1ccc2c(c1)OCO2	PAX8 inh HTS 97
CCN(CC)S(=O)(=O)c1ccc(N2CCCC2)c(NC(=O)Cc2ccc(OC)cc2)c1	rRNA inh HTS -34
O=C(NNC(=O)c1cccc(S(=O)(=O)Nc2ccccc2F)c1)c1ccncc1	SIRT5 inh 18
O=C(Cc1ccc([N+](=O)[O-])cc1)Nc1cc(C(F)(F)F)cc(C(F)(F)F)c1	rRNA inh HTS -29.0
C[C@H]1CCCCO[C@H](CN(C)C(=O)C2CCCCC2)[C@@H](C)CN([C@@H](C)CO)C(=O)c2cc(NC(=O)Cc3ccccc3)ccc2O1	none
c1ccc(-c2cn3c4c(sc3n2)CCCC4)cc1	LGR2 inh 74.5, EWS-Fli inh 54.1
C/C=C/c1ccc2c(c1)O[C@H](CN(C)C(=O)NC1CCCC1)[C@H](C)CN([C@H](C)CO)S2(=O)=O	SIRT5 inh 16!
N#CCCCC#Cc1ccc2c(c1)COc1c3ccccc3nn1-2	LGR2 inh 98, EWS-Fli inh 67 (no result: PGC1a acetyl inh)
CC[n+]1c(/C=C/c2ccc(OC(C)=O)c(OC)c2)ccc2ccccc21	rRNA inh HTS -14
C[C@H](CO)N1C[C@H](C)[C@H](CN(C)C(=O)Nc2ccccc2)Oc2ncc(/C=C/c3ccccc3)cc2C1=O	none (no result: PAX8 inh HTS)
CCOC(=O)c1c(-c2ccccc2)csc1NC(=O)CCN1CCOCC1	none (no result: SIRT5 inh, PGC1a acetyl inh, EWS-Fli inh, rRNA inh HTS)
CC/C(=C\C1CCCCC1)C(NP(=O)(c1ccccc1)c1ccccc1)c1ccccc1 (stereo not drawn)	SIRT5 inh 22
CC=Cc1ccc2n(c1=O)C[C@H]1[C@H](CO)[C@@H](C(=O)NCc3ccccn3)N(CCC)[C@@H]21 (mixture of isomers)	none (no result: PAX8 inh HTS)
CN1C(=O)c2cc(NC(=O)c3cccs3)ccc2OC[C@H]2O[C@H](CC(=O)N3CCOCC3)CC[C@@H]21	SIRT5 inh 17
CC(C(=O)O)N(C(=O)c1ccccc1)c1ccc(F)cc1 (stereo not drawn)	SIRT5 inh 25.6
O=C(NCC[C@@H]1CC[C@H](NC(=O)c2ccc3c(c2)OCO3)[C@H](CO)O1)Nc1ccc(Cl)cc1	none
O=C(N/N=C/c1ccccn1)c1ccco1	none (no result: LGR2 inh, SIRT5 inh, EWS-Fli inh, rRNA inh HTS)
COc1ccccc1S(=O)(=O)N1CC[C@@H]2[C@H](CO)Nc3ccc(-c4ccc(C#N)cc4)cc3[C@@H]21	none
COc1ccc(C(=O)N/C(=C\c2cn(S(=O)(=O)N(C)C)c3ccccc23)C(=O)NCCCn2ccnc2)cc1	none
CCOc1c(OC(C)=O)ccc(/C=C/c2ccc3cccc(OC(C)=O)c3n2)c1[N+](=O)[O-]	none (no result: PAX8 inh HTS)
CC=Cc1ccc2n(c1=O)C[C@@H]1[C@@H](CO)[C@H](C(=O)NC3CCCC3)N(Cc3ccncc3)[C@H]21 (mixture of isomers)	none (no result: PAX8 inh HTS, PGC1a acetyl inh)
CCN(CC)c1cc(C)c2cc(NC(=O)c3cccs3)ccc2n1	none
C[C@@H]1CN([C@@H](C)CO)S(=O)(=O)c2ccc(C#CC3CCCCC3)cc2O[C@H]1CN(C)Cc1cccnc1	PGC1a acetyl inh inconclusive (no result: PAX8 inh HTS)
Cc1ccc(S(=O)(=O)Nc2ccc3c(c2)C(=O)N([C@@H](C)CO)C[C@@H](C)[C@@H](CN(C)C(=O)CCC(F)(F)F)OCCCC[C@@H](C)O3)cc1	none
C[C@@H]1CN([C@H](C)CO)C(=O)c2c(c3ccccc3n2C)-c2ccccc2CO[C@H]1CN(C)Cc1cccc(O)c1	none (no result: PAX8 inh HTS)
C[C@@H]1CN([C@@H](C)CO)C(=O)Cc2cc(NC(=O)Cc3ccccc3)ccc2O[C@H]1CN(C)C(=O)Nc1ccc2c(c1)OCO2	none
O=C(O)c1[nH]c2ccc(Br)cc2c1CCN1C(=O)c2cccc([N+](=O)[O-])c2C1=O	rRNA inh HTS -28
COc1ccc(-c2ccccc2[C@H]2[C@@H](C#N)N(C(=O)C3CCCCC3)[C@H]2CO)cc1	none (no result: PAX8 inh HTS)
O=C(N[C@H]1CC[C@H](CCn2cc(C3(O)CCCC3)nn2)O[C@H]1CO)C1CCC1	none
COc1ccccc1C1NC(=O)NC(C)=C1C(=O)OCc1ccccc1 (stereo not drawn)	rRNA inh HTS -23.3 (no result: PGC1a acetyl inh)
COc1ccc(CNc2nc(SCC(=O)NCc3ccco3)nc3ccccc23)cc1	rRNA inh HTS -31 (no result: PAX8 inh HTS)
CCc1ccc2nc(N(CCCN(C)C)C(=O)c3ccc(S(=O)(=O)N4CCc5ccccc5C4)cc3)sc2c1	rRNA inh HTS -25 (no result: PGC1a acetyl inh, EWS-Fli inh)
COc1cccc(-c2c(-c3cc(OC)cc(OC)c3)n(C)c3ccc(-c4cnc(N5CCOCC5)nc4)cc23)c1	PAX8 inh HTS 84 (no result: LGR2 inh)
COc1cc(C2(c3ccc(O)c(OC)c3)C(=O)N(C)c3ccc(Br)cc32)ccc1O	none (no result: PGC1a acetyl inh)
CCOc1cc(NC(=O)CCl)c(OCC)cc1NC(=O)CCl	PAX8 inh HTS 76
C[C@H](CO)N1C[C@H](C)[C@H](CN(C)S(=O)(=O)c2ccc(F)cc2)Oc2c(NC(=O)c3nc4ccccc4s3)cccc2C1=O	SIRT5 inh 24
Cc1ccc(OCC(=O)Nc2ccccc2N2CCCC2)c(C)c1	rRNA inh HTS -27.1 (no result: PGC1a acetyl inh)

Source: PubChem (Broad Institute)
